Screening results deposited in PubChem by National Center for Advancing Translational Sciences (NCATS).
Lassa entry inh: inhibitors of Lassa virus binding or cell entry. Potency, µM (top dose mostly 37.9 µM), inactives show at the highest dose activity change, negative = inhibition, actives largely listed as inhibitors. AID 540256. Lassa virus pseudotype entry inhibition, cell reporter. 1.2% of 300,000 active; calls by dose curve; tested in HEK293 cells; note: potency is the fitted concentration of half-maximal effect; % is set by controls: 0 for no effect and ±100 for the full control effect; nearly all actives have a fitted effect of over 50% in size
Pf growth 48h: P. falciparum growth inhibition at 48 hours (one generation); Potency, µM (highest dose often 28.7 µM), for the others: top-dose activity change, negative = inhibition, most hits filed as inhibitors; AID 504832; P. falciparum luciferase growth in erythrocytes, 48 h; 5.9% of 310,000 active; note: potency is the fitted concentration of half-maximal effect; % is set by controls: 0 for no effect and ±100 for the full control effect
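Here the parasites carry a stable luciferase gene and grow inside erythrocytes in Albumax-based RPMI medium with compound for one erythrocytic cycle. Activity is scored as loss of luminescent signal.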
Shiga toxin inh: Shiga toxin inhibition. 9.2% of 290,000 active. Vero cells, Shiga toxin protein synthesis inhibition reporter. AID 2315. inhibition, % at 38.7 µM; in the data active = inhibition mostly above about 28%, no sharp cut-off; inactive = mostly below about 43%; note: 0% is about no effect
Pf growth 96h: P. falciparum growth inhibition at 96 hour, primary screen for plastid delayed-death inhibitors; P. falciparum luciferase reporter growth, 96 h; Potency, µM (titrated, usually from 28.7 µM), inactives show at the top dose activity change, negative = inhibition, actives largely listed as inhibitors; 6.9% of 320,000 active; AID 504834; note: potency is the fitted concentration of half-maximal effect; % is set by controls: 0 for no effect and ±100 for the full control effect
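P. falciparum expressing integrated firefly luciferase, in erythrocytes at 2% hematocrit, 0.05% parasitemia, incubated with compounds 96 h at 37 C, 5% CO2. Growth inhibition read as loss of luminescence; two-generation exposure targets delayed-death apicoplast inhibitors.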
MARV entry inh: blocks Marburg virus binding to or entry into cells. 1.8% of 300,000 active. AID 540276. Potency, µM (doses to about 37.8 µM), inactives show at the highest dose activity change, negative = inhibition, actives largely listed as inhibitors. Marburg virus pseudotyped entry inhibition, cell reporter; calls by dose curve; tested in HEK293 cells; note: potency is the fitted concentration of half-maximal effect; % is set by controls: 0 for no effect and ±100 for the full control effect
Cycloheximide cs: counter-screen for Shiga toxin inhibitors: cycloheximide protein synthesis inhibition; cell reporter, cycloheximide protein synthesis inhibition counterscreen; max response, %; 12% of 300,000 active; in the data active = max response mostly above about 13%, no sharp cut-off; inactive = mostly below about 14%; note: read at 38.3 µM for the half of the compounds with a filed dose; 0% is about no effect
The depositor's hits bear a star; i = inactive; ? = inconclusive; nt = no result shown; + = active, no number; [ ] = another dose, or the depositor's remark. An excerpt weighted towards active compounds, which were near 19% of everything screened. Unless noted, calls come from the whole dose curve; as a rule, active = well fitted inhibition curve with a large enough effect; inconclusive = small, poorly fitted or top-dose-only effect, or another doubt; inactive = no such curve, though single readings can be large or run the other way.

SMILES	Lassa entry inh	Pf growth 48h	Shiga toxin inh	Pf growth 96h	MARV entry inh	Cycloheximide cs
CN1c2ccccc2Oc2nnc(N3CCN(Cc4ccccc4)CC3)cc21	-2%[46.1 µM]	?	54*	36%	?	30*
CCC1CCCCN1CCCNC(=O)Cn1cc2c(n1)-c1c(oc(C(=O)N3CCCC3)c1C)CC2 (centres undefined)	nt	?	-1	33%	nt	-2
Cc1cc(C)n(-c2ccc(C(=O)NC3=NCCS3)cc2)n1	5%	98%	92*	68%	?	41*
Cc1ccccc1N(C(=O)c1ccccn1)C(C(=O)NCc1ccccc1)c1ccncc1 (centres undefined)	23%	6%	-6	13%	-1%[46.1 µM]	1
CC(/C=N/NC(=O)c1cc(-c2ccncc2)nc2ccccc12)=C\c1ccco1	-49%[14.3 µM]	-8%	-6	12%[5.75 µM]	2.9µM*	-1
Cc1cc(NC(=O)CSc2nc(C(C)C)nc3c2c(=O)n(C)c(=O)n3C)no1	nt	?	14	?	nt	-2
CC(C)c1cc(C(=O)N/N=C/c2cccnc2)cs1	5%	21%	41*	20%	0%	21*
O=C(NC(=S)Nc1ccccc1N1CCOCC1)c1ccc(-c2ccccc2F)o1	-12%[46.1 µM]	6%	1	15µM*	3%[46.1 µM]	-3
O=C(/C=C/c1ccc2ccccc2n1)N1CCN(S(=O)(=O)c2ccc(F)cc2)CC1	nt	?	5	10µM*	nt	6
COC(=O)C1=C(C)NC(=S)NC1c1ccc(-c2cc(Cl)ccc2Cl)o1 (centres undefined)	?	12µM*	12	?	?	1
CCC(C)c1ccc(O)c(NC(=O)c2cncc(Br)c2)c1 (centres undefined)	5%	1µM*	23	-22%	-8%	-1
O=C(Nc1ccccc1)C1COc2ccccc2O1 (centres undefined)	14%	67%	57*	39%	-7%	22*
COc1ccc(-n2nc(C(=O)NCC(=O)NCc3ccccc3OC)c3ccccc3c2=O)c(OC)c1	nt	?	-7	?	0%[46.1 µM]	7
CC[N+](CC)(CC)CC(=O)Nc1ccc(SC(F)F)cc1	0%	-8%	25	15%	9%	9
CCn1c(CC(=O)Nc2ccc(C)cc2)nnc1SCC(=O)N1CCOCC1	14%[46.1 µM]	0%	-6	0%	-1%[46.1 µM]	-2
CC(C)Oc1ccc(C(=O)NCc2cccs2)cc1	-19%	nt	36*	23%	?	50*
CC1CC2OC2/C=C\C=C/C(=O)Cc2c(Cl)c(O)cc(O)c2C(=O)O1 (centres undefined)	nt	nt	18	nt	nt	17
CCC(=O)NC1=C(NC(C)c2ccccc2)C(=O)c2ccccc2C1=O (centres undefined)	6%	nt	43	0.93µM*	1%	16
COc1ccc(N(CC(=O)Nc2ccc(Cc3ccncc3)cc2)S(=O)(=O)c2ccccc2)cc1	?	13µM*	-9	3%	-24%[46.1 µM]	-2
Cc1ccc(S(=O)(=O)N(C)Cc2nc(-c3ccccn3)no2)cc1	9%	3%	-15	nt	10%	-3
NC(=O)c1nsc(C(=O)N(CC(=O)NCc2ccccc2)c2ccc(F)cc2)c1N	-24%[46.1 µM]	7%	11	?	2%[46.1 µM]	-4
Cc1cc(-c2ccc(C(C)C)c(S(=O)(=O)N3CCOc4ccccc43)c2)on1	?	15µM*	-2	19%	3.2µM*	-2
O=C(CSC1=NC2(CCCCCC2)N=C1c1ccccc1)Nc1ccc2c(c1)OCCO2	?	?	-6	-1%	?	3
C=CCNC(=O)N1CCCC(C(=O)c2cccc(Cl)c2)C1 (centres undefined)	?	7%	-1	?	-4%[46.1 µM]	2
CNc1oc(-c2ccco2)nc1C#N	1%	12%	21	nt	24%	0
SMILES	Lassa entry inh	Pf growth 48h	Shiga toxin inh	Pf growth 96h	MARV entry inh	Cycloheximide cs
O=S(=O)(Nc1c(S(=O)(=O)c2ccccc2)c2nc3ccccc3nc2n1C1CCCCC1)c1ccccc1	-5%	3.7µM*	-10	9.3µM*	1%	1
CCN(CC)P(=O)(Nc1ccccc1Br)c1ccc(N(C)C)cc1NC(=O)c1ccco1 (centres undefined)	-17%[46.1 µM]	?	19	9.3µM*	?	12
O=C(c1cccc(F)c1)N1CCCC(C(=O)N2CCCCC2)C1 (centres undefined)	nt	-24%	-13	?	nt	-3
CCCCn1c(-c2csc3c2CCC(C)C3)n[nH]c1=S (centres undefined)	15%	0.93µM*	-11	-33%	-2%	-3
COc1ccccc1C(=O)NC(=O)COC(=O)c1cccc(NC(C)=O)c1	-5%	6%	10	15%	-5%	28*
C=CCN(CC(O)c1cccc([N+](=O)[O-])c1)C(C)CCc1ccccc1 (centres undefined)	?	1.5µM*	12	?	?	9
Cc1ccc(OCCCCn2ccnc2)c([N+](=O)[O-])c1	nt	?	36	?	nt	21*
CCC(=O)N1CCc2cc(Br)cc(S(=O)(=O)N3CCCC(C(=O)Nc4ccc(OC)c(Cl)c4)C3)c21 (centres undefined)	12%[46.1 µM]	nt	nt	nt	-20%[46.1 µM]	nt
O=C(Nc1ccc(NC(=O)C23CC4CC(CC(C4)C2)C3)cn1)c1ccco1	?	23%	69*	?	?	48*
CCC(C)NC(=O)C1CCN(S(=O)(=O)c2ccc3[nH]c(=O)ccc3c2)CC1 (centres undefined)	nt	14%	-4	?	nt	-2
Cc1ccc2[nH]c(C(=O)NN=C3CCCCC3)c(-c3ccccc3)c2c1	-8%	?	11	9.3µM*	?	-1
O=C(O)C(Cc1cc2ccccc2[nH]1)N1C(=O)C2CC=C(Cl)CC2C1=O (centres undefined)	6%	9%	-3	?	11%[46.1 µM]	-4
C#CCNC(=O)C1=C[C@@H](c2ccc(C(F)(F)F)cc2)[C@H](CCCO)[C@@H](OCC)O1	nt	?	-10	12µM*	nt	1
Cc1ccc(NC(=O)COc2ccc3c(c2)OCO3)c(Cl)c1	nt	402%	nt	i	nt	nt
O=C(CSc1nnc(NC(=O)c2ccccc2Cl)s1)NC1CC1	?	95%	61*	?	8%[46.1 µM]	39*
CCc1ccc(-c2c(C)sc(NC(=O)C3CCC3)c2C#N)cc1	-1%	6%	12	49%	19%	7
COc1ccc(NC(=O)CCCCCN2C(=O)[C@@H]3Cc4ccccc4CN3C2=O)cc1Cl	-12%[46.1 µM]	-16%	-2	12µM*	8%[46.1 µM]	-1
COc1ccc(/C=C/C(=O)Nc2ccccc2)cc1OC	16%	240%	127*	191%	4%[46.1 µM]	36*
Cc1ccccc1N=C1c2ccccc2C(=O)C1[N+](=O)[O-] (centres undefined)	nt	5%	-20	25%	nt	-2
O=C(O)c1cccc2c1C(=O)N(c1ccc3c(c1)Cc1ccccc1-3)C2=O	19%[46.1 µM]	nt	nt	nt	-3%[46.1 µM]	nt
CN(C)S(=O)(=O)c1cccc(NC(=O)C2Cc3ccccc3CN2C(=O)c2ccco2)c1 (centres undefined)	-8%	?	69*	?	2%[46.1 µM]	21*
COc1ccc(S(=O)(=O)NC(C(=O)OCC(=O)Nc2ccc(N3CCOCC3)cc2)C(C)C)cc1 (centres undefined)	3%	nt	nt	nt	-2%	nt
CCOC(=O)CNc1ncc(C(F)(F)F)cc1Cl	19%	8%	6	48%	?	5
COc1cccc(NC(=O)COC(=O)c2ccc(F)cc2F)c1	23%	20%	13	20%	-4%	4
Cc1c(CCN)ccc2c1[nH]c1ccccc12	nt	10µM*	23	?	nt	17*
COC(=O)CCC[C@H]1CC2(C[C@H](CCCO[Si](C)(C)C(C)(C)C)N1C(=O)OC(C)(C)C)OCCO2	nt	?	nt	32%	nt	nt
O=C(Nc1cccc(Cl)c1N1CCOCC1)c1cccnc1Cl	1%	7%	5	16%	?	-1
